Screening results as filed in PubChem BioAssay.
The list is not random: actives were taken first. Their share in the collection is about 0.81%.
SARS PLpro yeast-1 = blocks SARS-CoV papain-like protease in a yeast assay | S. cerevisiae expressing SARS-CoV PLpro, growth rescue | Potency, µM (doses to about 32.9 µM), for the others: at the highest dose activity, positive = growth rescue, actives largely listed as activators | 330,000 compounds, 0.19% hits; calls by dose curve; further: potency means the concentration at half of the fitted maximal effect; 0% is about no effect; nearly all actives have a fitted effect of over 55% in size
RE007 growth inh = less growth of the S. pombe RE007 Vpr strain; S. pombe RE007 Vpr strain, BacTiter-Glo ATP luminescence, 24 h; Potency, µM (doses to about 92.2 µM), for inactives: top-dose activity change, negative = less growth, actives largely listed as inhibitors; 360,000 compounds, 0.21% hits; active means well fitted falling curve with a large enough effect; inconclusive means small, poorly fitted or top-dose-only effect; inactive means no such curve, though single readings can be large or run the other way; further: potency means the concentration at half of the fitted maximal effect; on the % scale 0 is the no-effect control and ±100 the full control effect; nearly all actives have a fitted effect of over 50% in size
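Fission yeast strain RE007, carrying one chromosomally integrated HIV-1 vpr copy, was seeded at OD 0.01 in PMG+AL medium with 23 nL pinned compound. After 24 h at 30 °C and 99% humidity, viability was read by BacTiter-Glo luminescence.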
Tb PYK inh = inhibitors of Trypanosoma brucei pyruvate kinase. Q57TT1. TbPYK enzyme, Kinase-Glo Plus ATP luminescence, 45 min. Potency, µM (highest dose often 76.8 µM), without a hit: at the highest dose activity, negative = inhibition, most hits filed as inhibitors. 410,000 compounds, 0.12% hits; further: potency means the concentration at half of the fitted maximal effect; on the % scale 0 is the no-effect control and ±100 the full control effect; nearly all actives have a fitted effect of over 50% in size
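ADP (130 uM final) triggers the TbPYK reaction after compound addition; incubation is 45 min at room temperature. Kinase-Glo Plus is then added and luminescence imaged. Normalized data are fitted to concentration-effect curves.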
LmPK inhibitor = LmPK (Leishmania mexicana) enzyme inhibition; Potency, µM (titrated, usually from 57.5 µM), for inactives: at the top dose activity change, negative = inhibition, actives largely listed as inhibitors; purified LmPK, Kinase-Glo ATP luminescence, 1 h; 290,000 compounds, 0.37% hits; Q27686; further: potency means the concentration at half of the fitted maximal effect; on the % scale 0 is the no-effect control and ±100 the full control effect
Target sequence (Q27686 whole entry, looked up): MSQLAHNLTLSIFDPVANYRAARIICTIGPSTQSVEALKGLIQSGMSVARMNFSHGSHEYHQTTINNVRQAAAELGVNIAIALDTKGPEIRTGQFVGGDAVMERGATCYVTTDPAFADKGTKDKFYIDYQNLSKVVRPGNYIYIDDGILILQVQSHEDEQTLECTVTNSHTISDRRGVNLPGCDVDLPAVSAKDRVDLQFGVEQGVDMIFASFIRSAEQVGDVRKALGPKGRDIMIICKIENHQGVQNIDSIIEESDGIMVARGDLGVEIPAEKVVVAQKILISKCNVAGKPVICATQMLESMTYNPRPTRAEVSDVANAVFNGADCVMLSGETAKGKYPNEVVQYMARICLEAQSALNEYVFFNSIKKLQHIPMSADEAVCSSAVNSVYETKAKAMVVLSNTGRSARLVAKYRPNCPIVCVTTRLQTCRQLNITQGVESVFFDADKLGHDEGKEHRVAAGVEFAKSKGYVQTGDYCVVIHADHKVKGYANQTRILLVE
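ATP generated from ADP (0.1 mM) and PEP (0.5 mM) by 0.1 nM LmPK over 1 h at room temperature (pH 7.2 imidazole buffer) was detected by coupled luciferase luminescence. Values were normalized to uninhibited and no-enzyme wells.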
AMA1 RON2 block = AMA1-RON2 (P. falciparum) interaction inhibition | AlphaScreen AMA1-biotinylated RON2 peptide binding | Potency, µM (highest dose often 58.2 µM), inactives show at the top dose activity change, negative = inhibition, actives largely listed as inhibitors | 360,000 compounds, 0.2% hits | AID 720542;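 further: potency means the concentration at half of the fitted maximal effect; 0% = vehicle wells and -100% = peptide control; nearly all actives have a fitted effect of over 45% in size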
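AMA1 (3D7) with his tag at 25 nM final met compounds first, then biotinylated RON2 peptide at 25 nM; detection used donor plus acceptor beads, 10 µg/mL apiece, read by AlphaScreen after 30 min at room temperature.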
SARS PLpro yeast-2 = Inhibits SARS-CoV PLP in yeast, hit validation; shares compounds with SARS PLpro yeast-1; yeast expressing SARS-CoV PLpro, growth phenotype rescue; calls only; 1,000 compounds, 19% hits; AID 652038; call rule not given here
An asterisk follows results filed as active; i = inactive; u = inconclusive; x = no result given; + = active, no number; [ ] = dose if it differs, or a comment. Unless noted, the call rests on the fitted dose curve; in most records, active means well fitted curve in the direction sought with a large enough effect; inconclusive means small, poorly fitted or top-dose-only effect, or another doubt; inactive means no such curve, though single readings can be large; an effect the other way counts as inactive or inconclusive.

SMILES	SARS PLpro yeast-1	RE007 growth inh	Tb PYK inh	LmPK inhibitor	AMA1 RON2 block	SARS PLpro yeast-2
Cc1cc(NC(=O)COC(=O)c2ccccc2Cl)no1	-3%	-1%	-1%	x	14%	x
Cc1ccc(C2(C)NC(=O)N(CC(=O)NCc3cccs3)C2=O)cc1 (configuration not stated)	u	-22%	-11%	-1%	-1%	i
COc1ccc(N2CCN(C(CNC(=O)C(=O)NCCCN(C)C)c3cccnc3)CC2)cc1 (configuration not stated)	x	x	3%	x	x	x
Cc1ccc(C)c(S(=O)(=O)N2CCCOC2CNC(=O)C(=O)NCCCn2ccnc2)c1 (configuration not stated)	16%	7%	-11%	-1%	-5%	x
CN1C(=O)SC(Nc2ccccc2)C1=O (configuration not stated)	13µM*	2%	-11%	8%	2%	i
CCn1c(O)c(N=Nc2ccc3ccccc3n2)c2ccccc21	0%	38%	-2%	-3%	0%	x
Cc1ccc(C(O)(C(=O)NNc2ccc3ccccc3n2)c2ccc(C)cc2)cc1	u	5%	-5%	4%	60%	i
O=c1c2ccccc2ncn1CCCSc1ccccc1	u	-10%	-2%	-4%	13%	i
S=c1[nH]nc(-c2ccncc2)n1/N=C/c1ccccc1	u	4%	u	0%	59%	i
CC(C)Oc1ccc(/C=N/NC(N)=S)cc1	u	10%	-10%	1%	39%	+
CC1CCCC(NC(=O)COc2ncnc3ccccc23)C1C (configuration not stated)	u	-7%	5%	x	15%	i
COc1ccc(C(=O)Nc2ccc(Cl)c(S(=O)(=O)Nc3ccccc3OC)c2)cc1	u	x	-7%	-2%	-7%	u
COc1cccc(/C=N/NC(=O)c2cc(-c3cccn3C)n[nH]2)c1O	7.1µM*	5%	4%	1%	14%	u
Cc1cc(SC#N)cc(C)c1NC(=O)CCl	x	18%	-9%	2%	4%	i
COc1ccc(Cl)cc1NC(=O)COC(=O)/C=C/c1c(C)nn(C2CCS(=O)(=O)C2)c1Cl (configuration not stated)	u	0%	3%	1%	2%	i
CN(C)c1ccc(C(=O)OCC(=O)NC2CCCCCC2)cc1	-4%	2%	-2%	2%	1%	x
COc1cc2c(cc1[N+](=O)[O-])-c1ccccc1C2	x	u	-6%	x	-20%	x
Cc1cccc(NC(=S)NC2CCCC2)c1	u	-22%	-1%	-4%	-3%[2.32 µM]	+
COc1cc(/C=C/C(=O)NC(C)C)ccc1OCc1ccccc1	u	5%	1%	1%	4%	+
COc1ccc(C2C=C(C34CC5CC(CC(C5)C3)C4)NC(=S)N2)cc1OC (configuration not stated)	14µM*	-17%	-18%	-1%	15%	+
S=c1[nH]nc(COc2cccc3ccccc23)n1Cc1ccccc1	-1%	-2%	u	-1%	72%	x
CC(C)C(=O)NC(c1cccc([N+](=O)[O-])c1)c1ccc2cccnc2c1O (configuration not stated)	3.2µM*	-19%	-8%	6%	1%	i
Cc1ccc(OC(=O)CSc2nnc(-c3ccc4c(c3)OCO4)o2)c(C)c1	x	x	1%	x	x	x
CCCCCCCCCC(=O)NO	x	x	-5%	x	x	x
O=C(O)CSc1c(-c2ccccc2)c2cc(Cl)ccc2[nH]c1=O	u	2%	-13%	2%	-6%	i
CC(C)CC(=O)Nc1ccc(C(=O)Cn2nc(C(=O)O)c3ccccc3c2=O)cc1	13µM*	3%	-15%	4%	5%	i
CC(/C=C/c1ccccc1)=N\NC(N)=S	13µM*	0%	-3%	-12%	21%	+
